This note sets out measurements from ChEMBL document CHEMBL3988442, “University of Dundee, Small-Polar-MMV Screening Library” (2021).

Each structure is given as a SMILES string. Hit rate of the full screen: of about 69,000 compounds, about 950 (1.4%) showed an effect of 50% or more. Many of the other results were omitted from the sample, so strong results are more common in it than they were.

For this test, the system named is Mycobacterium tuberculosis. The experiment in a line: Cornell M. t heat shock assay. Note: in the data most compounds retested in dose-response had high values. Further details: dose or concentration left out as unconfirmed. The format is functional, organism-based.
Turning to `CCc1cnc(CN(C)C2CCN(CC(=O)Nc3cc(C)on3)C2)o1` (configuration not stated), the “Percent Effect” value was -19.35%.
For the compound `CCOC(=O)N1CCC(Nc2cc(CC)nc3c(C)c(C)nn23)CC1`, the “Percent Effect” value came to -7.891%.
With `CNC(=O)C1Cn2ccnc2C2(CCN(Cc3cccc(C)n3)CC2)O1.O=C(O)C(F)(F)F` (configuration not stated) the figure was -1.384%; with `CCSCCNc1nc(-c2ccccn2)nc2c1c(C)nn2C`, 102%.
In the case of `O=C(NCc1ccccn1)[C@H]1COC[C@H]2CN(Cc3ccoc3)C[C@H]21.O=C(O)C(F)(F)F.O=C(O)C(F)(F)F`, the “Percent Effect” value is listed as 2.625%.
`Cc1nc(CN2C(=O)COC3(CCN(Cc4ccsc4)CC3)C2C)cs1.O=C(O)C(F)(F)F` (configuration not stated): the “Percent Effect” value is listed as -25.28%.
With `CN1C[C@@H]2CC[C@H](CC1=O)N2C(=O)c1cc2ccccc2[nH]c1=O`, the “Percent Effect” value is reported as 6.279%.
Consider `CN(C)C(=O)CN1C(=O)CCC12CCN(Cc1ccsc1)CC2.O=C(O)C(F)(F)F`, for which the “Percent Effect” value is -0.1041%.
The same measure for `COCCN(C)C1COC2(CCN(Cc3ccccn3)CC2)C1.O=C(O)C(F)(F)F.O=C(O)C(F)(F)F` (configuration not stated): -27.77%; for `O=c1[nH]c(CCN2CCCCC2Cn2cccn2)nc2ccccc12` (configuration not stated): 29.01%.
As to `CO[C@@H]1CCN(S(=O)(=O)c2cccnc2)[C@@H]2CN(CC3CC3)C[C@@H]21.O=C(O)C(F)(F)F.O=C(O)C(F)(F)F`, the “Percent Effect” value is given as -1.199%.
The same measure for `Cc1cc(C)n(CC2CCCN2Cc2nc(N)c3ccccc3n2)n1` (configuration not stated): 96.02%; for `CCCc1cc(C(=O)NCCC2=CCCCC2)[nH]n1`: 8.132%.
The same measure for `CO[C@@H]1CCN(C(=O)c2ccsc2)[C@@H]2CN(CC3CC3)C[C@@H]21.O=C(O)C(F)(F)F`: 9.15%; for `CC(C)COC[C@@H]1CC[C@H]2[C@H](CCN2C(=O)c2ccncc2F)O1.O=C(O)C(F)(F)F`: -34.7%; for `Cc1ccc(CN2CCC[C@]3(C(=O)O)CN(C)C[C@@H]3C2)s1.O=C(O)C(F)(F)F.O=C(O)C(F)(F)F`: 10.8%.
Turning to `NC(=O)NC(=O)CN1CCN(CC2CC2)c2ccccc21`, the “Percent Effect” value was determined as 61.15%.
`CCOC(=O)C1CCN(C(=O)c2cc(Br)ccc2-n2cnnn2)CC1`: the “Percent Effect” value was 2.973%.
Take `COc1ccc(CN2C[C@@H]3OCCN(CC4CCCO4)[C@@H]3C2)cc1.O=C(O)C(F)(F)F.O=C(O)C(F)(F)F` (some centres not stated): the “Percent Effect” value is recorded as 2.354%.
As for `Cc1ccc(CCNC(=O)c2cccnc2)o1`, the “Percent Effect” value worked out at 80.23%.
With `Cc1ccc(CN2CCOCC3(CCN(Cc4cccs4)C3)C2)o1.O=C(O)C(F)(F)F.O=C(O)C(F)(F)F` (configuration not stated) the figure was -11.36%; with `Cc1ccc(N2Cc3cnn(C)c3C(COCC3CC3)C2)nn1.O=C(O)C(F)(F)F.O=C(O)C(F)(F)F` (configuration not stated), 49.24%.
The same measure for `CC(C)c1ncc2c(n1)CN(Cc1nc(Cc3ccccc3)no1)CC2`: 21.5%; for `CN1CC[C@H]2[C@H](C[C@@H](CN3CCCC3)N2c2nccs2)C1.O=C(O)C(F)(F)F.O=C(O)C(F)(F)F.O=C(O)C(F)(F)F`: 17.76%; for `CN(C)CCOCc1cncc2c1CCN(C1CCOCC1)C2.O=C(O)C(F)(F)F.O=C(O)C(F)(F)F.O=C(O)C(F)(F)F`: 38.62%.
`COc1ccc(CN2Cc3nnn(C)c3C(COCCN(C)C)C2)cc1.O=C(O)C(F)(F)F.O=C(O)C(F)(F)F` (configuration not stated): the “Percent Effect” value is -24.51%.
Turning to `COCC(=O)N1CCC(C)(c2cc(O)[nH]n2)CC1`, the “Percent Effect” value is 53.15%.
With `O=C(O)C(F)(F)F.O=C(O)C(F)(F)F.O=C([C@H]1C[C@H]2OCC[C@H]2N(Cc2cccnc2)C1)N1CCCO1` the figure was -0.4009%.
Turning to `CC(C)Cc1nc(CN(C)c2cc(C(C)C)nc3ccnn23)no1`, the “Percent Effect” value is recorded as 23.84%.
With `CSc1ccccc1C(=O)N1C[C@H]2CC[C@@H]1CN(C(=O)C1CCC1)C2` the figure was 6.914%; with `O=C(O)C(F)(F)F.O=C(c1cccc(F)c1)N1CCC2(CC1)CC(N1CCOCC1)C2`, -0.407%; with `NC(=O)Cn1c(SCc2noc(-c3ccsc3)n2)nnc1C1CC1`, -1.649%.
With `Cl.O=c1c2sccc2nc2n1CCN(Cc1ccccc1C(F)(F)F)CC2`, the “Percent Effect” value is given as 24%.
As to `CCC/N=c1/c(NC(=O)NCCOC)c(O)oc2ccccc12`, the “Percent Effect” value is -14.33%.
The same measure for `CC(C)(C)C(=O)NC(c1nccs1)C1CCN(CC2CCCCC2)CC1.Cl` (configuration not stated): 4.524%; for `O=C(CCNc1ncc2c(n1)CCN2c1ccccc1)N1CCCC1`: 58.85%; for `COCCN1CCC(c2nc3ccc(NC4CCC4)cn3n2)CC1.O=C(O)C(F)(F)F`: 43.84%.
The same measure for `CCCS(=O)(=O)N1CC(=O)N(CCCc2ccccc2)CC(O)C1` (configuration not stated): -29.16%; for `CCc1cc(N2CCC(NC(=O)CCC3CCCO3)CC2)ncn1` (configuration not stated): -18.51%; for `CN(C)Cc1cncc2c1CCN(Cc1ccoc1)C2.Cl.Cl.Cl`: -10.16%.
With `Cc1noc(C)c1CN1CCO[C@H]2CN(C(=O)C3CCOCC3)C[C@H]21.O=C(O)C(F)(F)F` the figure was -18.06%; with `CN1CCN(S(=O)(=O)c2ccccc2)Cc2cccnc21.O=C(O)C(F)(F)F`, 19.11%; with `O=C(NCC1CC2(CO1)CN(Cc1cccs1)C2)C1CCC1.O=C(O)C(F)(F)F` (configuration not stated), -27.85%.
Turning to `CCN(Cc1cccc2c1OCO2)CC1CCCO1` (configuration not stated), the “Percent Effect” value is reported as -23.06%.
With `CN(C)C(=O)[C@H]1CO[C@H]2CCN(c3ncc(F)cn3)C[C@H]2C1.O=C(O)C(F)(F)F` the figure was 5.292%.
Consider `CCCN1CCC2(CC1)CN(C(=O)c1cccnc1)c1ccc(F)cc12.O=C(O)C(F)(F)F.O=C(O)C(F)(F)F`, for which the “Percent Effect” value is 1.02%.
Consider `Cc1ccsc1C(=O)Nc1ccc(N2CCC(O)CC2)c(C#N)c1`, for which the “Percent Effect” value was 75.65%.
The same measure for `CN(C)C(=O)c1cn[nH]c1C1CCCN1Cc1nccn1C.O=CO` (configuration not stated): -23.16%; for `CCn1c(NCc2ccccc2)nc2c(C)nn(C)c2c1=O`: 12.91%; for `CCN1CCC2(CC1)OCCN2C(=O)c1cc(Cl)c(OC)c(Cl)c1.Cl`: 13.79%.
As for `Cn1cccc1C(=O)N1C[C@H]2CN(Cc3cccs3)C[C@H]2C1.O=C(O)C(F)(F)F`, the “Percent Effect” value was -10.6%.
Turning to `CC(C)Cc1ccc(C(=O)Cn2cnnc2[S+](C)[O-])cc1` (configuration not stated), the “Percent Effect” value is listed as 59.76%.
`CCC(C)NS(=O)(=O)Cc1cccc(NC(=O)C2=CCCC2)c1` (configuration not stated): the “Percent Effect” value is 26.24%.
As to `Cc1cc(N2CCN(Cc3ccnn3C)CC2)cc(C2CCCN2)n1.Cl` (configuration not stated), the “Percent Effect” value was -17.02%.
For `Cn1nccc1-c1nnn2c1COCC(CNCC1CC1)C2.O=C(O)C(F)(F)F.O=C(O)C(F)(F)F` (configuration not stated), the “Percent Effect” value is on record as 30.33%.
The same measure for `Cc1noc([C@@H]2C[C@H]3OCC[C@H]3N(S(=O)(=O)c3cccnc3)C2)n1.O=C(O)C(F)(F)F`: -33.58%; for `CCCC(CNc1cc(C(C)C)nc2ccnn12)N(C)C` (configuration not stated): 105.9%.
The same measure for `Cc1ccoc1C(=O)N1CCc2ccc(=O)n(CCN(C)C)c2CC1.O=C(O)C(F)(F)F`: -10.47%; for `CN1CCN(C(=O)c2nnc3ccc(Cl)cc3n2)CC1`: 68.14%.
With `CC(C)Cc1ncc2c(n1)CN(c1nccc(N(C)C)n1)C2` the figure was 7.671%; with `CC(C)COC(=O)N1CC(=O)N(Cc2ccc(Cl)cc2)CC(O)C1` (configuration not stated), 47.42%; with `CN(C)C(=O)CN1CCCC2(CCN(c3ccsc3)C2=O)C1.O=C(O)C(F)(F)F` (configuration not stated), -10.79%.
With `c1nc(N2CCOC(Cn3cncn3)C2)c2sccc2n1` (configuration not stated), the “Percent Effect” value is -23.67%.
Turning to `Cc1cc(NC(=O)CN2C(=O)CC(C)(C)c3ccccc32)no1`, the “Percent Effect” value was 6.008%.
With `CC(C)c1cc(NC(=O)CN2CCCC2Cn2cccn2)on1` (configuration not stated) the figure was -10.53%; with `CCOC(=O)c1c(NC(=O)CN2CCN(C(C)=O)CC2)sc(C)c1C`, -7.801%; with `Cc1ccsc1CN(c1nc(CCN)nc2ccccc12)C1CC1`, 91.12%.
With `Cc1cc(CNc2cncc(C(=O)N(C)C)n2)c2[nH]c(C)c(C)c2c1`, the “Percent Effect” value is given as -11.36%.
With `O=C(O)C(F)(F)F.O=C(O)C(F)(F)F.c1cncc(O[C@H]2CC[C@H]3[C@H]2OCCN3C2CCC2)c1` the figure was -41.43%; with `CCn1cc(CN(C)S(=O)(=O)c2cnn(CC)c2C)c(C)n1`, 95.67%; with `CC(C)(C)c1ncc(CNc2ccccc2Cn2cncn2)s1`, -19.95%.
With `Cc1ccc(N2CCCC3(COCCN(c4ncccn4)C3)C2)nn1.O=C(O)C(F)(F)F` (configuration not stated) the figure was -5.221%; with `CNC(=O)CN1CCC2(CCCN(CC3CCOC3)C2)CC1.O=C(O)C(F)(F)F.O=C(O)C(F)(F)F` (configuration not stated), 3.829%; with `CC(=O)N1CCC(=O)N(C2CCCC2)Cc2ccccc21`, 18.8%.
The same measure for `CCn1nc(C)c(CNC(=O)c2nnc3ccc(OC)cc3n2)c1C`: -6.041%; for `Cc1cccnc1CN(C)C(C(=O)O)c1ccc(C(C)(C)C#N)cc1` (configuration not stated): 35.15%.
Take `COc1ccc(C(=O)N2CC(=O)N(Cc3cccs3)CC(O)C2)cc1` (configuration not stated): the “Percent Effect” value was 14.04%.
With `Cc1cs/c(=N\C(=O)c2c3c(nc4onc(C)c24)CCC3)[nH]1` the figure was -0.1888%; with `CCC[C@@H]1CN(C(=O)c2cc3ccccc3s2)C[C@H]1NS(C)(=O)=O`, 11.11%.
On to `CC(Cn1cccn1)NCc1csc(Cc2ccccc2)n1` (configuration not stated), for which the “Percent Effect” value is listed as 103.2%.
In the case of `CC[C@@H]1N(Cc2ccc(C)s2)CCC[C@]12CCC(=O)N2C.O=C(O)C(F)(F)F`, the “Percent Effect” value is 1.978%.
In the case of `CS(=O)(=O)N1CCN(c2ccnc(N3CCCCC3)n2)CC1`, the “Percent Effect” value turned out to be 54.19%.
For the compound `CCc1ccc(CN2CCCn3c(nc(Cn4ccnc4)cc3=O)C2)o1.O=C(O)C(F)(F)F.O=C(O)C(F)(F)F`, the “Percent Effect” value worked out at -19.48%.
The same measure for `CCCc1nc(NCCCOC)c2c(n1)c(C)nn2CC`: -13.02%; for `Cc1cnn(CC2CCCCN2CC(=O)Nc2c(C)n[nH]c2C)c1` (configuration not stated): -5.895%.
With `Cc1cnn(CC2CN(c3cnc4ccccc4n3)CCO2)c1` (configuration not stated) the figure was 103.1%.
Take `Cc1occc1C(=O)NCC(=O)NCCOc1ccc2c(c1)CCC2`: the “Percent Effect” value was determined as 50.55%.
